Source: PubChem BioAssay
The source made the active and inactive calls. Unless noted, how the calls were made is not given here.

Assays:
[1] = anti-His antibody binders, primary screen, artefact control for SMM control protein annotation, biochemical, small-molecule microarray, 635 nm fluorescence (AID 1128); settings: anti-His Alexa647 antibody binding, higher = more signal;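 further: score merges feature fluorescence with signal-to-noise for each printed compound spot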
[2] = test system: Human papillomavirus type 1a E7 protein (residues 1-88); assay: HPV1a E7 small-molecule binders, primary screen, biochemical, small-molecule microarray, residues 1-88, 635 nm (AID 1129); settings: small-molecule microarray binding, fluorescence 635 nm; higher = more signal
[3] = target: Focal adhesion kinase 1 (Homo sapiens) (UniProt Q05397); assay: small-molecule microarray binders of FAK, primary screen, biochemical, 635/667 nm fluorescence, BSA, DTT (AID 1130); settings: PTK2 binding, 635 nm fluorescence, higher = more signal;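 further: composite of spot emission at 667 nm and signal to noise over triplicate slides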
Focal adhesion kinase 1 (Homo sapiens), sequence (Q05397 whole entry, looked up): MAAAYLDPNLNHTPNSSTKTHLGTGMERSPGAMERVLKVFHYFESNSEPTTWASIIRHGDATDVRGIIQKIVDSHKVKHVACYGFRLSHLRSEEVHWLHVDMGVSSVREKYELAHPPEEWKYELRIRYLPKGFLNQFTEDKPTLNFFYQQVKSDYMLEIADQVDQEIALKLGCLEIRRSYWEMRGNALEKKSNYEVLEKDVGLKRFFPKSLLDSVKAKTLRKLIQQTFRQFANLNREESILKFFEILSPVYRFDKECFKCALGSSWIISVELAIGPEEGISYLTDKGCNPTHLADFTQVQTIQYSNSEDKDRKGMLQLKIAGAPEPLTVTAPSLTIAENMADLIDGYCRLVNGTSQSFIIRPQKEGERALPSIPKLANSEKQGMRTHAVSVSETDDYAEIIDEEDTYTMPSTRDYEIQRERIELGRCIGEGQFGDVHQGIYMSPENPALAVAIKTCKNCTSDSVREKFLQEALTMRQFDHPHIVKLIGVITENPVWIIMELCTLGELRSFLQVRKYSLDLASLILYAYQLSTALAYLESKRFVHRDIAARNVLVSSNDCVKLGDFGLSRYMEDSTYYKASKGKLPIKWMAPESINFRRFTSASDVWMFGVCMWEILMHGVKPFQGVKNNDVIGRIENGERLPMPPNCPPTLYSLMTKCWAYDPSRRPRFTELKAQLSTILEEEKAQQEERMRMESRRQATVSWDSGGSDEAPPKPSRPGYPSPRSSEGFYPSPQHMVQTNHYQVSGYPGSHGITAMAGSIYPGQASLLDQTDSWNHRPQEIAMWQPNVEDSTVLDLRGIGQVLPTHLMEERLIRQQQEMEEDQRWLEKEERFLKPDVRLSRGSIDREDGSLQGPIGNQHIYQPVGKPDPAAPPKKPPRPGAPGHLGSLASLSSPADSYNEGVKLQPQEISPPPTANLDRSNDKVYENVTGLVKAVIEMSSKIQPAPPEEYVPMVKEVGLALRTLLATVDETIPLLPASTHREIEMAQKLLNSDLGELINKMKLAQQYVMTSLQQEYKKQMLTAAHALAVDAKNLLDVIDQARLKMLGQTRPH

[4] = test system: Fibrinogen (Alexa647-labelled); assay: fibrinogen binders on compound microarrays, profiling panel, artefact control for SMM control-protein annotation, biochemical, small-molecule microarray, 635/667 nm fluorescence (AID 1131); settings: fibrinogen-A647 binding fluorescence, higher = more signal;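 further: z-score merges 667 nm fluorescence with per-spot signal-to-noise over triplicate slides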
[5] = target: Follistatin (Homo sapiens) (UniProt P19883); assay: follistatin binders on small-molecule microarrays, primary screen, biochemical, small-molecule microarray, 635/667 nm fluorescence (AID 1132); settings: FST binding, 635 nm fluorescence, higher = more signal
Follistatin (Homo sapiens), sequence (P19883 whole entry, looked up): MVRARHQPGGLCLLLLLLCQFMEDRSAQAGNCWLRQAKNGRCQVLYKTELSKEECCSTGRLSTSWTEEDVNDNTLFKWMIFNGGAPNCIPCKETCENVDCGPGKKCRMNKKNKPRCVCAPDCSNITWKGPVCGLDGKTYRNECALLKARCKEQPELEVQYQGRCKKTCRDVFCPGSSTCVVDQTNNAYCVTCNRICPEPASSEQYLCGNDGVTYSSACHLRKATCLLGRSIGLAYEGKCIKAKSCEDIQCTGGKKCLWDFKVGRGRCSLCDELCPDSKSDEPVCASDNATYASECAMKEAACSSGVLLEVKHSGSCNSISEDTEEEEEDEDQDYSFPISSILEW

[6] = target: Fibroblast growth factor 2 (Homo sapiens) (UniProt P09038); assay: FGF2 binders on small-molecule microarrays, primary screen, biochemical, small-molecule microarray, 635/667 nm fluorescence (AID 1133); settings: small-molecule microarray binding, FGF2, fluorescence 635/667; higher = more signal
Fibroblast growth factor 2 (Homo sapiens), sequence (P09038 whole entry, looked up): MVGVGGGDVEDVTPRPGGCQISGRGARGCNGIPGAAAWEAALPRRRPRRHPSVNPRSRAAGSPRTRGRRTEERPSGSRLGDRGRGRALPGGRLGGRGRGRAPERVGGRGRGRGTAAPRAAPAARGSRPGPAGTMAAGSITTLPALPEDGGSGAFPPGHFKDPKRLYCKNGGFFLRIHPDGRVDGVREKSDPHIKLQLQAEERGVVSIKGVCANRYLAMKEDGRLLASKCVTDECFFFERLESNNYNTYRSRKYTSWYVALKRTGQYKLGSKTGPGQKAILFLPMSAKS

[7] = mitochondrial membrane potential change in A549 cells, profiling panel, cell-based, JC-1 fluorescence, basal, 24 h, 100 nL (AID 1138); settings: higher = more signal;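 further: A549 lung adenocarcinoma cells under basal conditions with no added stimulus; test concentration not given here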
Lefty1 = Lefty1 binders on small-molecule microarrays, primary screen, biochemical, small-molecule microarray, 635/667 nm fluorescence (AID 1139); settings: small-molecule microarray binding, fluorescence 635/667; higher = more signal
[8] = test system: wheat germ agglutinin (Triticum aestivum), Alexa647-labelled; assay: wheat germ agglutinin binders on compound microarrays, profiling panel, artefact control for SMM control-protein annotation, biochemical, small-molecule microarray, 635/667 nm fluorescence (AID 1140); settings: WGA-A647 binding, 635 nm fluorescence, higher = more signal;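 further: score merges 667 nm feature emission with signal to noise over triplicate slides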
[9] = target: Luciferin 4-monooxygenase (Photinus pyralis) (UniProt P08659); assay: firefly luciferase enzyme inhibitors, primary screen, biochemical, luminescence, purified enzyme, 2006 set (AID 1141); settings: SteadyGlo luminescence, 30 min, higher = more signal, called active from +8 up or from −8 down;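 further: cell-free assay with purified firefly luciferase at 100 ng per well in PBS; test concentration not given here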
Luciferin 4-monooxygenase (Photinus pyralis), sequence (P08659 whole entry, looked up): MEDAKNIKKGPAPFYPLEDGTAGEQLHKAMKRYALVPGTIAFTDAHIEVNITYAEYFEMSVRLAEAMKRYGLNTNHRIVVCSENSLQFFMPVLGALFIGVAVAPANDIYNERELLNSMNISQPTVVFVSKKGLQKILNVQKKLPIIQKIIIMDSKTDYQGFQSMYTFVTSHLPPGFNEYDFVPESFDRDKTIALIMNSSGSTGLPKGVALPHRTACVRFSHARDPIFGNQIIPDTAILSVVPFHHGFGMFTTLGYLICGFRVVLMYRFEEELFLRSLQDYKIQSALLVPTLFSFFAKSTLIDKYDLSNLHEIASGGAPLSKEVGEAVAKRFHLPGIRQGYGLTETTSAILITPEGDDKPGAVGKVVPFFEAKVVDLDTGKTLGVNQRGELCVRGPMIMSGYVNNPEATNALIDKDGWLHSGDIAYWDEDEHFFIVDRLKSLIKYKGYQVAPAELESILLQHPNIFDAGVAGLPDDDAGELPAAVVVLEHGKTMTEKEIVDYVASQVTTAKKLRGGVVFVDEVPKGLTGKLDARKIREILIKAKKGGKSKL

[10] = test system: Wnt5a (protein binding on small-molecule microarray); assay: Wnt5a binders on small-molecule microarray, primary screen, biophysical, 635/667 nm fluorescence (AID 1142); settings: 635 nm fluorescence, higher = more signal;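 further: fluorescence read at 667 nm with signal to noise per printed feature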
[11] = cell viability in Huh7 cells, primary screen, cytotoxicity control for HCV replication inhibitor project, CellTiter-Glo luminescence, basal, 48 h (AID 1143); settings: Huh7 HCV replicon, higher = more signal, called active from +8 up or from −8 down;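 further: Huh7 hepatoma cells carrying a hepatitis C replication reporter with no stimulus; test concentration not given here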
[12] = P. aeruginosa biofilm formation inhibitors, primary screen, PAO1 strain, BacTiter-Glo luminescence, LB-PBS (AID 1144); settings: 12 h, higher = more signal
[13] = CREB reporter modulators without forskolin, primary screen, cell-based, PC12, CRE-LacZ reporter, unstimulated (AID 1145); settings: no forskolin, luminescence, 4.5 h, higher = more signal, called active from +8 up or from −8 down
[14] = CREB reporter modulators under forskolin, primary screen, cell-based, PC12, CRE-LacZ reporter, forskolin-stimulated (AID 1146); settings: luminescence, 4.5 h, higher = more signal, called active from +8 up or from −8 down;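 further: PC12 cells with 6xCRE LacZ reporter stimulated by forskolin 10 µM; beta-galactosidase reporter signal reflecting CREB driven transcription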
[15] = target: Streptavidin (Streptomyces avidinii) (UniProt P22629); assay: streptavidin binders on small-molecule microarray, primary screen, artefact control for SMM compound annotation, biophysical, 635/667 nm fluorescence (AID 1147); settings: streptavidin binding, higher = more signal;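 further: signal reflects streptavidin binding to arrayed compounds as a control protein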
Streptavidin (Streptomyces avidinii), sequence (P22629 whole entry, looked up): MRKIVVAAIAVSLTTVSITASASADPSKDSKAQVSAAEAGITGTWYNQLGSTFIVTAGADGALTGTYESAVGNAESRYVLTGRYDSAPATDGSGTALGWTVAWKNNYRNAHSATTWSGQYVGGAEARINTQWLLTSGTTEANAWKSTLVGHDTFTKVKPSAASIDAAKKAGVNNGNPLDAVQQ

[16] = small-molecule binders of probe aInhba, primary screen, biochemical, small-molecule microarray, 635/667 nm fluorescence (AID 1148); settings: higher = more signal;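 further: score merges 667nm spot fluorescence with signal-to-noise for antibody binding to printed compounds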
Torsin-1A (Homo sapiens) [17] = target: Torsin-1A (Homo sapiens) (UniProt O14656); assay: torsin A binders from cell lysate, primary screen, small-molecule microarray, wild-type, 635/667 nm (AID 1149); settings: COS7 hTOR1A-WT lysate, 635 nm fluorescence, higher = more signal
Torsin-1A (Homo sapiens), sequence (O14656 whole entry, looked up): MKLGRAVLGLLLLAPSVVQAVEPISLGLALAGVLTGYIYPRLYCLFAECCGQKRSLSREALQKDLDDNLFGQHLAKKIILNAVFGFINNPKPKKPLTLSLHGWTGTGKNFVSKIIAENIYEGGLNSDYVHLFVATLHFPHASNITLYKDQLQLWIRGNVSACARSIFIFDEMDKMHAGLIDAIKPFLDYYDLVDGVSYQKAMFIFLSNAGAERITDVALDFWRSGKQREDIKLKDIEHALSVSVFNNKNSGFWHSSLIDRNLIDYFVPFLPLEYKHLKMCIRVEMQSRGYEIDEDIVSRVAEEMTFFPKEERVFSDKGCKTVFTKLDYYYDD

Torsin-1A (Homo sapiens) [18] = target: Torsin-1A (Homo sapiens) (UniProt O14656); assay: small-molecule binders of mutant TOR1A in lysate, primary screen, cell lysate, small-molecule microarray, COS7 lysate, 635/667 nm fluorescence (AID 1150); settings: COS7 hTOR1A mutant lysate, 635 nm fluorescence, higher = more signal;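 further: score pools 667 nm emission and signal to noise measuring lysate protein binding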
[19] = test system: Sonic hedgehog protein (Shh); assay: small-molecule binders of Shh protein, primary screen, biochemical, small-molecule microarray, 635/667 nm fluorescence (AID 1151); settings: small-molecule microarray binding, 635 nm fluorescence; higher = more signal;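 further: Shh protein binding to compounds spotted on small-molecule microarray slides; score combines spot fluorescence intensity with signal-to-noise across triplicate slides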

SMILES	composite z-score [1]	composite z-score [2]	composite z-score [3]	composite z-score [4]	composite z-score [5]	composite z-score [6]	z-score [7]	composite z-score (Lefty1)	composite z-score [8]	z-score [9]	composite z-score [10]	z-score [11]	z-score [12]	z-score [13]	z-score [14]	composite z-score [15]	composite z-score [16]	composite z-score (Torsin-1A (Homo sapiens) [17])	composite z-score (Torsin-1A (Homo sapiens) [18])	composite z-score [19]
CCCCC(=O)N(Cc1ccccc1F)[C@@H]1CC(C(=O)NCCO)=C[C@H](Oc2c(I)cc(CO)cc2OC)[C@H]1O	1.28	1.25	1.38	0.96	1.51	2.04	-1.47	1.58	0.736	1.57 (inactive)	1.91	-2.1 (inactive)	-0.43 (inactive)	0.673 (inactive)	0.377 (inactive)	-0.291	0.0541	1.68	0.769	2.45
COCCn1c(C(=O)N(C)C)cc2c1C[C@H]1CN(C(=O)c3ccccc3)[C@@](Cc3ccc(F)cc3)(C(=O)OC)[C@@H]21	2.3	1.1	0.169	0.485	0.134	-0.158	0.33	-0.0481	1.11	-0.663 (inactive)	0.304	-0.394 (inactive)	-0.191 (inactive)	-0.947 (inactive)	-0.578 (inactive)	0.45	-0.12	0.249	0.0952	-0.0212
O=C1O[C@@H](c2ccccc2)[C@@H](c2ccccc2)N2[C@@H](c3ccc(O)cc3)[C@]3(C(=O)Nc4ccc(C#CCCO)cc43)[C@@H](C(=O)N3CCCCCCC3)[C@H]12	2.27	1.24	0.724	0.952	1.42	0.94	-0.158	1.26	1.21	0.0848 (inactive)	0.409	-0.915 (inactive)	-0.547 (inactive)	-0.114 (inactive)	-0.394 (inactive)	1.55	1.46	1.37	1	0.887
C[C@H]1C2[C@H](Cc3ccccc3)NC(=O)[C@]23C(=O)N[C@H](Cc2ccccc2)C(=O)N[C@H](Cc2ccccc2)C(=O)NC/C=C/CCC/C=C/C3[C@@H]2O[C@]12C (stereo not given in full)	0.896	1.18	0.0256	0.304	1.08	0.519	-0.256	1.56	0.756	-3.27 (inactive)	0.127	-2 (inactive)	0.612 (inactive)	1.3 (inactive)	-0.696 (inactive)	-0.224	-0.149	0.299	0.225	0.843
[N-]=[N+]=Nc1ccccc1C[C@]1(C(=O)N2CCCCC2)N=C(c2ccc(OCCCO)cc2)O[C@H]1c1ccccc1N=[N+]=[N-]	1.6	1.24	0.544	0.945	1.18	0.806	0.591	-0.105	0.811	-3.15 (inactive)	0.316	-3.99 (inactive)	-0.546 (inactive)	0.722 (inactive)	-1.69 (inactive)	1.04	0.622	0.656	0.951	0.364
CN1C(=O)C2C=CC(C(O)C3=C[C@H]4C[C@@H](C3)C4(C)C)N(Nc3ccc([N+](=O)[O-])cc3[N+](=O)[O-])C2C1=O (stereo not given in full)	1.45	1.16	0.588	0.978	1.07	0.0958	0.731	0.181	1.02	-0.88 (inactive)	0.325	-0.119 (inactive)	-0.184 (inactive)	0.443 (inactive)	-0.946 (inactive)	1.56	0.421	0.124	0.566	0.0842
CCCNC(=O)[C@@]1(C)c2ccccc2C(=O)N(C(C)C)[C@H]1c1ccc(CO)cc1	-0.853	-0.54	0.198	-0.879	-0.127	-0.343	-0.809	-1.38	-0.867	0.33 (inactive)	0.182	-4.29 (inactive)	-0.744 (inactive)	0.0279 (inactive)	0.155 (inactive)	-0.586	-0.0791	0.398	-0.435	-0.946
O=C1c2ccccc2[C@](Cc2ccccc2I)(C(=O)O)[C@H](c2ccc(CO)cc2)N1Cc1ccccc1C(F)(F)F	1.3	1.09	0.425	0.9	0.72	-0.238	-0.635	-0.374	1.12	0.63 (inactive)	-0.186	-1.17 (inactive)	-0.99 (inactive)	-0.295 (inactive)	0.748 (inactive)	0.477	-0.024	-0.242	-0.203	-0.489
[N-]=[N+]=NCc1ccccc1C[C@]1(C(=O)NCCN2CCOCC2)N=C(c2ccc(OCCCO)cc2)O[C@H]1c1ccccc1CN=[N+]=[N-]	1.09	1.21	1.43	0.99	1.11	0.783	0.963	0.886	0.495	0.203 (inactive)	0.888	-6.14 (inactive)	-1.12 (inactive)	1.34 (inactive)	-0.887 (inactive)	0.803	0.0155	0.0892	0.938	1.45
